A selection: hits, their analogues and other compounds. The true share with any hit is near 3.2%.
GDH-TPI counter: GDH-TPI coupling enzyme inhibitors, primary screen, artefact control for M. tuberculosis FBA inhibitor project, biochemical, absorbance, full deck; GDH-TPI coupled enzyme counterscreen, NADH absorbance; inhibition, % at 4.8 µM; 360,000 tested, 1.2% active; AID 588335, 2011; in the data active = inhibition above about 30%;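 note: 0% = DMSO wells and 100% = wells lacking the enzyme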
Rv3671c protease: Rv3671c serine protease inhibitors, primary screen, biochemical, fluorescence polarization, M. tuberculosis H37Rv; inhibition, % at 5.96 µM; 320,000 tested, 0.048% active; AID 2606, 2010; in the data active = inhibition above about 38%;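 note: extracellular domain of Rv3671c used as enzyme; 0% = enzyme with DMSO and 100% = no enzyme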
SSB-PriA inh: inhibitors of Klebsiella pneumoniae PriA binding to SSB C-terminal tail, primary screen, biochemical, AlphaScreen; AlphaScreen SSBct-PriA binding, biotinylated peptide; inhibition, % at 33 µM; 430,000 tested, 0.6% active; AID 1272365, 2023; in the data active = inhibition mostly above about 37%, no sharp cut-off; inactive = mostly below about 20%;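 note: plate controls were negative control peptide for no effect and reference peptide for full effect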
FBA Mtb inh: Mtb FBA enzyme inhibitors, primary screen, biochemical, fluorescence, strain H37Rv | purified M. tuberculosis FBA, fluorescence read-out | 360,000 tested, 2.3% active | inhibition, % at 1 µM | Fructose-bisphosphate aldolase (Mycobacterium tuberculosis (strain ATCC 25618 / H37Rv)), …; in the data active = inhibition above about 27%;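 note: 0% = vehicle and 100% = reference inhibitor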
Mtb UGM inh: M. tuberculosis UGM enzyme inhibitors, primary screen, biochemical, fluorescence polarization, single point; inhibition, % at 10 µM; 320,000 tested, 0.06% active; purified UGM, fluorescence polarization probe displacement; UDP-galactopyranose mutase (Mycobacterium tuberculosis (strain ATCC 25618 / H37Rv)), …; AID 504406, 2011; in the data active = inhibition above about 10%, passing the limit was not always enough; inconclusive = no clear call, values can overlap the other calls
Target sequence (P9WIQ1 whole entry, looked up): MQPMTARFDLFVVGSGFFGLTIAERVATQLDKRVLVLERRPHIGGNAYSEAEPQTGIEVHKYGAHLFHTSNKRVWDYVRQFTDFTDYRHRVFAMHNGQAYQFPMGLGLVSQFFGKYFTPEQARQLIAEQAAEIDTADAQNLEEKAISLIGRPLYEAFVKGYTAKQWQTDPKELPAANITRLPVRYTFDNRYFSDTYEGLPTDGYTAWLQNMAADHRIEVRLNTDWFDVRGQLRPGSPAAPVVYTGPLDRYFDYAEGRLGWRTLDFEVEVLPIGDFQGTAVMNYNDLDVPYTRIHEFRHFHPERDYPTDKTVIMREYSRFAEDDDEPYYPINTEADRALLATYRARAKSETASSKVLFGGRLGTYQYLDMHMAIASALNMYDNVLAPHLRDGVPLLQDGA
Mtb betalactam: beta-lactam sensitization of Mtb H37Rv, H37Rv | M. tuberculosis H37Rv growth with meropenem, percent inhibition | inhibition, % at 25 µM | 330,000 tested, 0.27% active; call rule not given here;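 note: growth measured after seven days incubation then overnight dye step; 0% = bacteria only wells and 100% = bacteria with antibiotic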
The depositor's hits bear a star; u = inconclusive; x = no result given; + = active, no number.

SMILES | GDH-TPI counter | Rv3671c protease | SSB-PriA inh | FBA Mtb inh | Mtb UGM inh | Mtb betalactam
CCOC(=O)c1c(NC(=O)CCSc2ccccc2)sc2c1CCN(CC)C2 | x | x | 15.0 | x | x | x
CCCn1c(=NC(=O)c2c(-c3c(F)cccc3Cl)noc2C)c(C(=O)OCC)cc2c(=O)n3ccccc3nc21 | x | -11.0 | x | x | -2.3 | -3.6
O=C(NN=Cc1c(O)n(-c2ccccc2Cl)c(=O)c2ccccc12)C1COc2ccccc2O1 (centres undefined) | x | x | -0.5 | x | x | x
O=C(Nc1nc(-c2ccc(F)cc2)cs1)c1ccc(S(=O)(=O)N2CCOCC2)cc1 | x | x | -15.0 | x | x | x
Cc1c(N=Cc2nc3ccccc3[nH]2)c(=O)n(-c2ccccc2)n1C | 42.2* | 5.0 | -5.4 | -2.0 | 1.5 | -4.1
O=C(/C=C/c1cccc([N+](=O)[O-])c1)c1ccc([N+](=O)[O-])o1 | 40.6* | 0.2 | -10.9 | 4.0 | 0.3 | 100.1
COc1cccc2c3cccc(OC)c3c3[nH]cnc3c12 | 4.1 | x | -0.8 | 9.7 | x | x
COc1ccc(CCNc2oc(COc3ccc(Br)cc3)nc2C#N)cc1OC | -1.0 | 2.4 | 19.4 | 1.6 | -0.9 | 0.3
C/C(=N\NC(=O)c1ccc2c(c1)OCO2)c1ccc(NS(C)(=O)=O)cc1 | 36.0* | -0.8 | x | -4.3 | 2.3 | -3.8
COP(=O)(OC)c1nc(-c2cccc3ccccc23)oc1N1CCOCC1 | 18.9 | 2.2 | -5.9 | + | 0.7 | 6.8
C=c1ccccc1=C1N=C(NC(=O)CSc2nnc3scc(-c4ccc(Cl)cc4)n23)NS1 | x | x | -7.0 | x | x | x
CCc1ccc(S(=O)(=O)NCCn2ncccc2=O)s1 | x | x | -14.0 | x | x | x
O=C(Cc1cccs1)Nc1cc(C2CC2)nn1-c1nc2c(c(=O)[nH]1)CCCC2 | x | x | -11.0 | x | x | x
COc1ccc(/C=N\Nc2ccccn2)c(OC)c1 | 36.3* | x | x | -0.7 | -0.7 | -9.2
CCN(CC)CCNc1ccc(C)c2sc3ccc(O)cc3c(=O)c12 | 4.3 | x | 68.5* | -1.8 | x | x
O=C(c1cc(-c2ccc(F)cc2)c[nH]1)N1CCC(n2ccnn2)CC1 | x | x | 1.0 | x | x | x
CCn1ccc(C(=O)N2CCN(c3nc4c(OC)ccc(C)c4s3)CC2)n1 | x | x | -10.0 | x | x | x
O=[N+]([O-])c1ccc(O)c(C=NNC2=NS(=O)(=O)c3ccccc32)c1 | x | x | 51.2* | x | x | x
CNc1nc(N)c([N+](=O)[O-])c(Nc2ccccc2OC)n1 | 31.9* | -15.5 | -12.4 | 6.2 | -0.6 | 5.1
COC(=O)C(C)SC1=N/C(=C/c2ccc(-n3cncn3)cc2)C(=O)N1 (centres undefined) | 43.0* | 4.6 | -3.2 | -0.1 | -0.9 | 3.8
C[C@](O)(CNC(=O)c1ccc(C#N)cc1)c1ccc(-c2ccccc2)cc1 | x | x | -15.0 | x | x | x
COc1cc(OC)cc(-c2c(C#Cc3ccsc3)c3cc(-c4ccc5c(c4)OCO5)ccc3n2C)c1 | 38.6* | -1.9 | -15.2 | 10.5 | -0.4 | -1.1
Cn1c2ccccc2c2cc(C(=O)NNS(=O)(=O)c3ccc(F)cc3)sc21 | 34.3* | -9.4 | 2.9 | 23.4 | -0.6 | 19.3
O=C(NCc1ccco1)c1cc2ccc(O)cc2oc1=O | 5.1 | -7.9 | -1.0 | + | 2.0 | 43.2
Nc1ccc(Cl)cc1C(=O)OCC(=O)NC1CCS(=O)(=O)C1 (centres undefined) | 17.3 | -4.6 | 4.4 | 90.0* | -1.9 | 1.9
CCOC(=O)c1cc2c(=O)n3ccccc3nc2n(CCCOC)c1=NC(=O)c1ccncc1 | 17.3 | 3.2 | 5.1 | + | 1.8 | -1.9
Cc1cccc(NC(=S)N/N=C/c2c[nH]c3ccccc23)c1 | 35.7* | 12.7 | x | 1.6 | -1.5 | 41.9
C/C(C=Nn1c(COc2ccccc2)n[nH]c1=S)=C\c1ccccc1 | x | x | 22.1 | x | x | x
COc1ccc(CCC(=O)Nc2ccc3c(c2)N(CCC(C)C)C(=O)C(C)(C)CO3)cc1 | x | x | 20.0 | x | x | x
Cc1cc2[nH]c(=O)c(=O)[nH]c2cc1S(=O)(=O)Nc1cccc(Cl)c1C | 10.9 | -6.5 | 0.3 | 0.4 | 0.9 | u

Assay outcomes from PubChem BioAssay.
